High-throughput results (PubChem BioAssay)
Pf Dd2 inh – Plasmodium falciparum Dd2 growth inhibition; AID 1347417; P. falciparum Dd2 growth, SYBR Green, 72 h; hit rate 4.3% among 120,000; Potency, µM (doses to about 28.9 µM), most hits filed as inhibitors; active = well fitted inhibition curve with a large enough effect; note: nearly all actives have a fitted effect of over 65% in size
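Readout: SYBR Green fluorescence, 485 nm excitation, 535 nm emission, after ~16 h lysis at 37C. Before that, Dd2-infected red cells (2.5% hematocrit) grew 72 h with compound, 29 uM top final concentration.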
Of the large screens only hits and unclear results are named; the others gave an inactive call. This is one part of a sample in which hits are shown more often than they occur.

Cc1ccc(N2CCN(C(=O)c3cc4n(n3)CC(c3ccc(Cl)cc3)OC4)CC2)c(C)c1 (configuration not stated)	none
CCc1ccc(S(=O)(=O)N2CCN(C3CCN(Cc4cccnc4)C3=O)CC2)cc1 (configuration not stated)	none
CC(=O)N1CCC(N2CCC[C@H]2c2nc(-c3ccc(N4CCC(C(N)=O)CC4)nc3)no2)CC1	none
O=[S+]1([O-])NCC2(CCN(Cc3cccnc3)CC2)Oc2ncccc21	none
Cc1n[nH]c(C)c1C(N)C(=O)NCc1cc(C(F)(F)F)ccc1F (configuration not stated)	none
Cc1ccc(N2Cc3c(ncnc3N3CCN(C)CC3)N(C)CC2=O)cc1	none
O=[S+]1([O-])NCC2(CCN(Cc3ccccn3)C2)Nc2ccccc21 (configuration not stated)	none
Cc1noc(C)c1-c1cc2cc(C(C)C)oc2c(Nc2ccn(C)n2)n1	none
COc1ccc(N(Cc2cccs2)C(=O)c2ccc(OC)c(Cl)c2)cc1	none
CC1(C)C[C@H](NC(=O)c2ccccc2)[C@@]2(CCC(=O)NC3CC3)CC[C@](C)(O)C[C@@H]12	none
O=C(Cc1cccs1)N1CCC(Oc2ncccc2C(=O)N2CCCCC2)C1 (configuration not stated)	none
CCC(=O)N1CCc2cc(Br)cc(S(=O)(=O)N3CCC(C(=O)N(CC)CC)CC3)c21	Pf Dd2 inh 10µM
CCN(CC)C(=O)COC1CN(Cc2ccc(O)cc2)CC(=O)N(CCc2ccccc2)C1 (configuration not stated)	none
Cc1ccc(NC(=O)Cn2cccc2-c2nc(-c3ccc4c(c3)OCO4)no2)cc1C	none
O=C(c1ccc2c(c1)N(Cc1cccc(Cl)c1)C(=O)c1ccccc1S2(=O)=O)N1CCCCCC1	none
CCCS(=O)(=O)N[C@@H]1CN(C)C[C@H]1CN(C)C	none
CCc1cc(N2CCC3(CCCN(C)C3=O)C2)nc(N2CCCC2)n1 (configuration not stated)	none
Cc1nnnn1CC(=O)N1CCCC(c2ccccc2)(c2ccccc2)C1	none
CCOc1ccccc1NC(=O)C1CC(=O)N(c2n[nH]c3ccccc23)C1 (configuration not stated)	none
COC(=O)c1ccc2nc(CO[C@H]3CN(Cc4cnn(C)c4)C[C@H]3F)[nH]c2c1	none
COc1ccc(-c2cc(N3CCCN(C(=O)c4ccccn4)CC3)n[nH]2)cc1	none
CCCS(=O)(=O)N1CCC2(CC1)C(OC)CN2c1cccc(F)c1 (configuration not stated)	none
Cc1ccc(-n2c(C3CCN(C(=O)c4ccc(C(C)(C)C)cc4)CC3)n[nH]c2=O)cc1	Pf Dd2 inh 4.47µM
CCN(CC)C(=O)C1CCN(S(=O)(=O)c2c(C)noc2/C=C/c2cccc(OC)c2)CC1	none
Cc1noc(C)c1[S+](=O)([O-])N1CCC2(CC1)COc1ccccc1NC2=O	Pf Dd2 inh 8.9µM
COc1cccc(C(=O)N2CCC(N3C(=O)CCC3C(=O)NCc3ccccc3)CC2)c1 (configuration not stated)	none
Cc1cccc(CNC(=O)[C@H]2CCC[C@H]2NC(=O)c2cnc(C)cn2)c1	none
Cc1ccc(-c2cccc(CN)c2)cc1Cl	Pf Dd2 inh 11µM
CCOc1cc(=O)n2c(c1C(=O)Nc1cc(F)ccc1Cl)CCCC2	none
COc1ccc(S(=O)(=O)N(CC(=O)N2CCc3ccccc3C2)c2ccc(C)cc2)cc1	none
CCOc1ccc(NC(=O)CC2C(=O)N(c3ccccc3)C(=O)N2C2CCCC2)cc1 (configuration not stated)	none
CCOC(=O)c1c(C)[nH]c(C)c1S(=O)(=O)N1CCCC(C(=O)N2CCN(c3cc(C)ccc3C)CC2)C1 (configuration not stated)	Pf Dd2 inh 1.3µM
CC(C)CCN(C1CCOCC1)C1CCN(S(=O)(=O)c2cccnc2)CC1	Pf Dd2 inh 10µM
Cc1ccccc1Nc1c(-c2cccs2)nc2cccc(C)n12	none
CS(=O)(=O)N1CCCN(C(=O)NCc2ccccc2)CCNC(=O)CC1c1ccccc1 (configuration not stated)	none
CCCCN1CC2(CCCN(C(=O)c3cc[nH]c3C)C2)CCC1=O (configuration not stated)	none
COCc1noc([C@@H]2CN(Cc3ccoc3)C[C@H]2COC)n1	none
O=C(Nc1ccc(Cl)cc1Cl)c1ccn2cncc2c1	none
COc1ccc(NC(=O)N2CCN(Cc3nc4ccc(C)cc4o3)CC2)cc1OC	none
COC1CCCN(C(=O)c2cnc(Cc3c(Cl)cccc3Cl)[nH]c2=O)C1 (configuration not stated)	none
COc1ccc2nc([C@H]3CCN(CCCc4ccccc4)C3)[nH]c2c1	Pf Dd2 inh 11.2µM
COc1ccc(CCNC(=O)Cn2cc(C(=O)c3ccc(F)cc3)c(=O)c3ccc(C)nc32)cc1OC	none
CN1CC2(CCN(C(=O)CCCc3ccccc3)CC2)CC1C(=O)N1CCOCC1 (configuration not stated)	Pf Dd2 inh 2.2µM
COCCO[C@H]1C(=O)N(C2CCN(Cc3c[nH]c4ccccc34)CC2)[C@H]1c1ccncc1	none
NC(c1ccccc1)c1nnc2n1CCN(C(=O)N1CCCCC1)C2 (configuration not stated)	none
COc1ccc2nc3n(c2c1)[C@@H](CNC(=O)c1ccc(F)cc1)COC3	none
CCOC(=O)CSc1nc2c([nH]c3ccccc32)c(=O)n1-c1ccc(OC)cc1	none
COc1ccc(-n2nc3c(N4CCCC(C(=O)NCc5cccc(F)c5)C4)nnc(C)c3c2C)cc1 (configuration not stated)	Pf Dd2 inh 11µM
Clc1ccc2nc(-c3ccc(Br)o3)c(Nc3ccc4c(c3)OCCO4)n2c1	none
Cc1cc(C)nc(N2CC3CCC(C2)N3CC(F)(F)F)c1	none
Cc1c(CO)cccc1NC(=O)c1ccc(CN2CCCC(C)C2)cc1 (configuration not stated)	none
COC(=O)[C@@H]1Cc2c([nH]c3ccccc23)[C@H]2C[C@@H](NCCN3CCOCC3)C[C@@H](c3ccc(F)cc3)N21	none
COc1cccc(C(=O)Nc2ccc3c(N4CCOCC4)ncnc3c2)c1	none
Cc1ccc(-n2ncc(C(=O)NCCCN3CCc4ccccc4C3)c2C2CCN(C(=O)OC(C)(C)C)CC2)c(C)c1	Pf Dd2 inh 7.1µM
COc1ccc(N2CCN(c3nc(C(=O)NC4CC4)cs3)CC2)cc1	none
CC(C)c1nc(CN(C)C(=O)c2cc(COc3ccccc3)[nH]n2)no1	none
Cc1nc(N2CCC(NC(=O)Cc3cccc(F)c3)CC2)cc(C(F)(F)F)n1	none
CC(=O)NCCC(=O)N1Cc2ccccc2CC2(CCCN2CC2CCNCC2)C1 (configuration not stated)	none
CN(Cc1ccc(-c2ccccc2)cc1)S(C)(=O)=O	none
NC(=O)[C@@H]1C[C@H](Oc2cccnc2)CN1S(=O)(=O)Cc1ccccc1F	none
COc1ccc(NC(C)=O)cc1NC(=O)C[C@H]1NC(=O)c2ccccc2NC1=O	none
COCCc1nn2c(=O)cc(COC(=O)c3ccc(Br)cc3)nc2s1	none
COc1cccc(-c2cc3c(ccn3CC3CCN(C)CC3)c(N3CCOCC3)n2)c1	Pf Dd2 inh 6.31µM
COCCOCC(=O)N1CC(Oc2ccccc2-c2nc(C3CC3)no2)C1	none
O=C(Nc1cccc(Cl)c1Cl)c1ccc2c(c1)N(Cc1cccc(Cl)c1)C(=O)c1ccccc1S2(=O)=O	Pf Dd2 inh 5.6µM
